Laboratory results reported in the supplement of paper PMC11417369.
± gives the standard deviation of the averaged measurements. In all, about 25,000 sequences were measured (“ln(normalized median fluorescence intensity)”: median about 10, highest 2% from about 12 on). Only a selection was taken, and the highest values are over-represented in it overall.

What follows are sequences tested on PfAP2-G AP2 domain (GST-tagged) (assay: gcPBM binding intensity (ln(normalized median fluorescence intensity)); higher = stronger DNA binding).
In short: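 GST-tagged P. falciparum DNA-binding domains produced in E. coli were incubated for 1 h on an Agilent 4 × 180k array of primer-extended double-stranded 36-bp intergenic genomic probes with negative controls. Binding intensity is the highest Masliner-normalised natural-log median intensity across replicate spots of either probe orientation, with bound protein detected by Alexa488 anti-GST antibody at 488 nm.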

| Sequence | gcPBM binding intensity (ln) |
| --- | --- |
| TTTATTTATATTTATACACACAAACATAATACTACT [CACACA_site7039] | 10.3 ± 0.28 |
| ATTCTGAATGTTATGCGTACATATTAATCCTATTTA [XGTACX_site1216] | 11.5 ± 0.93 |
| ATCTTTCGAACATGTACACACAGAAAAAAAAAAAAA [CACACA_site5393] | 11.3 ± 1 |
| TAATATGAAAAGTGTACACACGCACAGACAAAAAAA [CACACA_site5594] | 11.6 ± 0.95 |
| TTTTTTTAAAATATGAGTACATAATATTGTAAAAAT [XGTACX_site6536] | 11.4 ± 0.9 |
| CAAGGAACCAGACACACACACATAAATGTATATATA [CACACA_site752] | 10.1 ± 0.18 |
| ATATATATATATATATGTACTAAATATTCATCCTTA [XGTACX_site6039] | 11 ± 0.65 |
| AACATATTAATGTACACACACCCACGCACAAACAAA [CACACA_site7320] | 11.5 ± 0.91 |
| AAAACTATTAAATGTAGTACATAATTATTGAAATAA [XGTACX_site8716] | 11.6 ± 0.91 |
| ATTGTTTTTTTTTCTTTGTGGAATGAATGAATATAT [XGTACX_negctrl_site603] | 10 ± 0.19 |
| TATTGTATTTAATAAACACACAATATTAAAAATATA [CACACA_site4725] | 9.91 ± 0.16 |
| TTCTTTTTCCAATTTGCACACCACAAAATTATATAT [CACACA_site2909] | 10.5 ± 0.28 |
| ATATTATATTGGATGTTGCACTTAACAAAAGGATAT [GTGCAC_site9478] | 10.2 ± 0.23 |
| TATATATATATATATAGTACGCACACATAGTTGCAA [XGTACX_site5875] | 11.1 ± 0.67 |
| TTTTTTTTCTCACAAAAAATAATTAACAAAAAGGAA [XGTACX_negctrl_site154] | 10.2 ± 0.32 |
| AACACGCACAGACACACACACAAAAATGATTAAAAA [CACACA_site7195] | 10.6 ± 0.67 |
| ATTAAATCATATGAATGTACGGATATATATATTTCC [XGTACX_site8650] | 10.7 ± 0.48 |
| TGTTGTATTGAAGCTAAAAAATGAGGCAAAAAAAAA [CACACA_negctrl_site1189] | 10.2 ± 0.26 |
| TAGTTAATATGAAAAAGTACACGTTTCAGTGAAAGT [XGTACX_site7402] | 11.7 ± 1 |
| TTTTCCTTTCACAATGGTACACAAATATACATGCAA [XGTACX_site7244] | 11.2 ± 0.8 |
| TATACTTTATATATTTTGTATATATATTTTTTTTAT [TGCATGCA_negctrl_site530] | 9.645 ± 0.035 |
| CAAAGGAAATGGTGTACACAATTTTTCCTTTTTCGT [CACACA_site4800] | 11.8 ± 1.2 |
| AAAAAATTCTGGTACTGTACACATTTTTTTAAATTT [XGTACX_site6904] | 11.7 ± 1 |

| Sequence | gcPBM binding intensity (ln) |
| --- | --- |
| TATTTATAAATTTACACACACACATGTGAACATAAA [CACACA_site1909] | 10.2 ± 0.14 |
| AAAAAAAAAAAAAAAAGTACATATATATATATAATT [XGTACX_site4437] | 11.5 ± 0.86 |
| TATCTGTATATGTGTACACATATTCTTAACTCACGC [CACACA_site4255] | 11.7 ± 1 |
| TATATTTCAGGGGGGAGTACAAATTTTTTTATATAA [XGTACX_site1600] | 11.8 ± 0.87 |
| ATGAACATGTGACAATGTACATTTATATCTTAAGAA [XGTACX_site4960] | 10.8 ± 0.43 |
| TTCTTACATGAGTGTACACACTTTTTTTCAGAAAAT [CACACA_site4215] | 11.7 ± 1 |
| AATTTTTTTTTTAGACGTACAAGAAAAAACAAAAAA [XGTACX_site4990] | 11.7 ± 0.75 |
| AACAGATAAAAGGGTACACACATATATACATGTACA [CACACA_site225] | 11.6 ± 0.88 |
| ATAAATACTTTTTGGTGTACACTTTTAAATGAAAAA [XGTACX_site3042] | 11.8 ± 1 |
| AAAATAAACCCAGACACACTCATTAAAAAATATCAT [CACACA_site5903] | 9.95 ± 0.099 |
| TAAGTCGCCAAAAGGTGTACACATAATGCATTATCA [XGTACX_site8852] | 11.8 ± 0.79 |
| TTATTTAAATAATATGTACACACATTTAAAAAATTA [CACACA_site8912] | 11.6 ± 0.95 |
| GTAAACAATTATGAACGTACATAAAATAAATGAACA [XGTACX_site7159] | 11.3 ± 0.85 |
| AATGTATAATTATAATGTACAAATAATATATAATAT [XGTACX_site5407] | 10.9 ± 0.4 |
| TATATAAATATATATGTACACACATATACATGTTGA [CACACA_site9022] | 11.3 ± 0.92 |
| ATAAAAAAATAAATAACACACAAAATTACACGAAAA [CACACA_site3620] | 10.01 ± 0.049 |
| AAATTACTGTAAAAAAGTACAGAAGTTCTTATTTTT [XGTACX_site7416] | 11.5 ± 0.93 |
| TTACATTATATACATACACACCCACCCACAAAAAAA [CACACA_site8187] | 10.7 ± 0.47 |
| TATAGGTAAATGGACACACACATATTTATATTTATA [CACACA_site7683] | 10.9 ± 0.58 |
| ATATATAATATATACACACACATGTATATATAAATA [CACACA_site1968] | 9.87 ± 0.16 |
| TATATATATACATACGTACACACAAATATTAAAATA [CACACA_site1950] | 11.8 ± 1.2 |
| GCTATTTATTTATATTGTACTTTTTTTTTTTTTTTT [XGTACX_site3624] | 11.7 ± 1.1 |
| ATACACACTTAAAAAAGTACTTAACTACATGAATTG [XGTACX_site1203] | 11.1 ± 0.59 |

| Sequence | gcPBM binding intensity (ln) |
| --- | --- |
| TATACAATATAAAATACACACGCACCCAAAAAAAAA [CACACA_site9174] | 10.6 ± 0.4 |
| TATGTATATATATAAAGTACGCAAATTTATAATAAG [XGTACX_site8744] | 11.5 ± 0.98 |
| AAAAAAAAAAAAAAAAGTACACAAATTTTAAAAATT [XGTACX_site3006] | 11.6 ± 0.88 |
| ACAATATAGATTAAAAGTACAAATAGTAAATTATAT [XGTACX_site3165] | 11.2 ± 0.71 |
| TAAATTTAAAATGACACACACTAAAATTATTTAAGT [CACACA_site4816] | 10.05 ± 0.021 |
| TTTGCTTCCAAAAGTCGTACAAAAAATATTAAATAT [XGTACX_site4171] | 11.6 ± 0.9 |
| AATAATTATAAAAAATGTACAAAAAAAAAAAAAAAA [XGTACX_site3681] | 10.5 ± 0.83 |
| ATAAATTGTTCTTTTTGTGTAAACAGAATATTAAAA [CACACA_negctrl_site1022] | 10.1 ± 0.21 |
| AAGAAAATTAAATTAACACACATAAATATATATATA [CACACA_site1664] | 9.85 ± 0.28 |
| TAGAAGCATTGACACACACACATACATACACATACA [CACACA_site6802] | 10.2 ± 0.26 |
| ATATATACATATGGGTGTACATATGCACATATATAT [XGTACX_site8437] | 11.3 ± 0.71 |
| TTACATATTTTTTAACGTACATAAATATATATGTAT [XGTACX_site8406] | 11.4 ± 0.79 |
| ATGTGATATAAGTACACACACATATGTATATAGAAT [CACACA_site1823] | 11.5 ± 1.1 |
| AATGAAATAAAATAAAGTACATATATGTAAAAGTAG [XGTACX_site5650] | 11.4 ± 0.79 |
| ACTGTAAAAGGATTTACACACATATTTACATTTACA [CACACA_site519] | 10.01 ± 0.021 |
| ATGTATGAAAAAATGTGTACATAATTTTTTTTTTTT [XGTACX_site5444] | 11.7 ± 1 |
| GAAAAAAATGAAATTAGTACTTATCTTAAATTTTTA [XGTACX_site1018] | 10.8 ± 0.47 |
| AACAATGTTGTACATACACACACACTAATAAAAAAT [CACACA_site8758] | 11.4 ± 0.95 |
| ATTAGAGAATCGTAACCCAAATGAACATACTTAAAT [GTGCAC_negctrl_site363] | 10.04 ± 0.035 |
| AAATAGTTAAAAAGGCGTACACATAAATAAATAAAT [XGTACX_site2096] | 11.7 ± 0.81 |
| TTTTATTTACACAGTGGTACTATTAAAAATTAATGA [XGTACX_site6737] | 11 ± 0.7 |
| AAAAATTTAAGTGGGGGTACATTTTTTTAACACCTT [XGTACX_site1093] | 11.6 ± 0.66 |
| ATTCTAAATTAAAATACACACATATATACATAATAT [CACACA_site2792] | 9.985 ± 0.021 |

| Sequence | gcPBM binding intensity (ln) |
| --- | --- |
| AAAAATAAAATAAAATAAAATAAAAATAAAGAAAAA [CACACA_negctrl_site808] | 9.39 ± 0.16 |
| GATTATATATGAAAATGTACAAATATATATATATAT [XGTACX_site5963] | 10.8 ± 0.28 |
| ATAATCACAAATAATTGTACATTTTGTTATATATAT [XGTACX_site7704] | 10.8 ± 0.45 |
| ATTATTTATTATTTCTGTACGTATAAAAATAACATT [XGTACX_site1671] | 11.7 ± 1.1 |
| TTTTTTTTTTTTTTTGCATGCAGGTTTTTACCCCTT [TGCATGCA_site381] | 9.84 ± 0.51 |
| ATATATATTTTTATAACACACAATGATGTACATTAC [CACACA_site1076] | 11.3 ± 0.84 |
| AAATAAAATTTTTGTTGTACTTATTTTTAGTATACT [XGTACX_site4254] | 11.5 ± 0.81 |
| TTTTTTTTTTTTTAATGTACCCATGGGCACATAGGT [XGTACX_site486] | 11.4 ± 1 |
| AATATCTAAAATGTGTGTACATAATATTTTTAATAT [XGTACX_site3831] | 11.7 ± 1.1 |
| TGTCTTTAAATTTCTCAACACACAGTTATAAAAAAT [CACACA_site8930] | 9.94 ± 0.099 |
| TAATAAATAAAATAGAGTACAGGGATTTCATTAAAT [XGTACX_site8979] | 11.4 ± 0.82 |
| TATGTATATTTTTTTGTGCACATATATATATATATA | 10.4 ± 0.35 |
| GACATTTCTTGGGATACATGCATGTCCCAGAACAAA [TGCATGCA_site271] | 10.6 ± 0.4 |
| TAAACACATTATATATGTACATAATAAAAAAAAAAA [XGTACX_site7907] | 11.2 ± 0.83 |
| ACATAAATAATAAAAACACACATATGTACATATATA [CACACA_site1913] | 11.3 ± 0.79 |
| ATATATATATATATATGTACATATATTTTTATTTAT [XGTACX_site3508] | 11.2 ± 0.76 |
| ATTTTTTTTTCTTGTACACACTATTTTATAATTTTA [CACACA_site6102] | 11.6 ± 0.93 |
| TGTAAATAATATAATAGTACGCATATTTTTATTGAA [XGTACX_site284] | 11.4 ± 0.78 |
| CCATTTATTATTTGGGGTACATTTAATTAATATTTT [XGTACX_site5940] | 11.5 ± 1 |
| ATTAAAGTTATAAATTCACACATGTAAATGTATTTA [CACACA_site5279] | 9.85 ± 0.11 |
